# Results: PubChem BioAssay AID504329 (Southern Research Specialized Biocontainment Screening …, 2011)
# In all, about 340,000 compounds went through this assay and about 1,000 (0.29%) were called active. Only a sample is shown. Results with a measured potency or affinity are listed apart. Unmarked numbers belong to inactive results. Rule as the data show it: inconclusive = inhibition above about 27% without an active follow-up result; inactive = below that.
# Test: NS1A inhibition, H1N1 influenza, cell based functional assay (AID 504329)
# Details: percent inhibition, at 12.5 µM, active compounds read high
row,Compound,inhibition
1,CCOc1ccc(OCCCC(=O)O)cc1,-12.4%
2,COC(=O)c1ccc(N2CCN(C)CC2)c(NC(=O)c2ccc(-c3ccc(Cl)cc3)o2)c1,-4.26%
3,CN1CCN(c2ccc(NC(=O)c3ccc(-c4ccc(Cl)cc4)o3)cc2)CC1,6.66%
4,N#C/C(=C\c1ccc(OCc2ccccc2)cc1)C(N)=O,4.02%
5,CCn1c(=O)n(CC)c2cc(N3CCCC3)c(NC(=O)c3cc(Cl)ccc3OC)cc21,12.7%
6,CN1CCN(/N=C/c2cccc(Cl)c2Cl)CC1,3.86%
7,CN1CCN(/N=C/c2ccc(-c3ccccc3)cc2)CC1,10.8%
8,Cc1ccc(C)c(OCCSc2nnc(C)c(=O)[nH]2)c1,-14.8%
9,Cc1ccc(S(=O)(=O)N2CCCC(C(=O)N3CCC4(CC3)OCCO4)C2)cc1 (centres undefined),2.04%
10,COc1ccc(S(=O)(=O)N(CCC(=O)O)Cc2ccccc2)cc1,-3.39%
11,O=C(N/N=C/c1cc(Br)c(O)c(Br)c1)c1cccnc1,-2.33%
12,COc1cc(/C=N/NC(=O)c2cccnc2)cc(Br)c1O,3.86%
13,O=C(N/N=C/c1cc2c(cc1Br)OCO2)c1cccnc1,3.42%
14,O=C(N/N=C/c1cc(Br)c(Br)o1)c1cccnc1,4.32%
15,Cc1ccc(N(CC(=O)NCc2ccccn2)S(=O)(=O)c2ccccc2)cc1Cl,-3.75%
16,Cc1ccc(NC(=O)CCN2C(=O)CSC2=O)cc1,-13.2%
17,CCCCN1C(=O)/C(=C2/Sc3ccc(OC)cc3N2CC)SC1=S,-6.84%
18,COc1ccc2c(c1)-c1c(sn(-c3ccccc3)c1=S)C(C)(C)N2,0.13%
19,COc1cc2c3c(c1)-c1c(sn(-c4cc(OC)ccc4OC)c1=S)C(C)(C)N3C(=O)C2=O,7.42%
20,COc1ccc(N2CCN(C(=O)c3ccc(Cl)c(S(=O)(=O)N4CCOCC4)c3)CC2)cc1,-0.24%

row,Compound,inhibition
1,CN(C)c1c(-c2ccccc2)cc(-c2ccccc2)[nH]c1=O,-13.7%
2,O=C(O)c1cccc(N2C(=O)/C(=C/c3ccc([N+](=O)[O-])cc3)C=C2c2ccccc2)c1,15.9%
3,O=C1/C(=C/c2ccc([N+](=O)[O-])cc2)C=C(c2ccccc2)N1c1ccccc1,16.3%
4,CSCCC(NC(=O)c1ccccc1)C(=O)N1CCN(C(=O)c2ccccc2)CC1 (centres undefined),-5.85%
5,C[C@H](CO)N1C[C@H](C)[C@@H](CN(C)S(=O)(=O)c2ccc(F)cc2)Oc2c(NS(=O)(=O)c3ccccc3)cccc2C1=O,-4.12%
6,Cc1oc(-c2cccc(Cl)c2)nc1CN1CCC(C(=O)NCc2cccnc2)CC1,9.09%
7,CCOc1ccc(NC(=O)CN2CCN(CC(=O)Nc3ccccc3OC)CC2)cc1,-5.69%
8,COc1ccccc1NC(=O)CN1CCN(CC(=O)Nc2ccc(F)cc2)CC1,1.85%
9,CCOC(=O)c1c(NC(=O)CN2CCN(C(=O)c3ccco3)CC2)sc(C)c1C,-5.18%
10,CC[n+]1c(/C=C(\C)SC)sc2ccccc21,3.81%
11,CCN1/C(=C\C=C(C(C)=O)C(C)=O)Sc2ccccc21,3.69%
12,CC[n+]1c(/C=C(\C)OC)sc2ccccc21,-2.73%
13,CC/C(=C/c1sc2ccccc2[n+]1CC)SC,-0.17%
14,CC[n+]1c(/C=C/Nc2ccccc2)sc2ccccc21,11.6%
15,CC[n+]1c(/C=C(/C)SC)sc2ccccc21,-2.81%
16,Cc1nn(C(C)C(=O)NNC(=S)Nc2ccc(F)cc2)c(C)c1[N+](=O)[O-] (centres undefined),6.47%
17,Cc1c(O)ccc(C(=O)CN2CCN(c3ccccc3F)CC2)c1O,-1.8%
18,CC(C)(C)c1ccc(C(=O)NCCCNC(=O)c2cccnc2)cc1,-2.72%
19,Cc1sc2nc(-c3ccccn3)[nH]c(=O)c2c1-c1ccccc1,-4.3%
20,CCN(CC)C(=O)c1sc2nc(-c3ccccn3)[nH]c(=O)c2c1C,-6.6%

row,Compound,inhibition
1,Cc1cc(C)c(S(=O)(=O)N2CCCC(C(=O)N3CCOCC3)C2)c(C)c1 (centres undefined),-9.55%
2,Fc1ccccc1NC(=S)N1CCOCC1,16.1%
3,COC(=O)c1sc(S(=O)(=O)Nc2ccc(C)cc2)c(C(=O)OC)c1C,12.7%
4,CCN(/C(N)=N/c1nc(C)cc(C)n1)c1ccccc1,-6.77%
5,CC12CCC(C(=O)N(CSC(=S)N/N=C\c3ccccc3)C1=O)C2(C)C (centres undefined),6.84%
6,CC12CCC(C(=O)N(CSC(=S)N/N=C\c3ccccc3Cl)C1=O)C2(C)C (centres undefined),-1.31%
7,CCC(C(=O)NC1CCCC1)n1c(SCc2cccc(C)c2)nc2ccncc21 (centres undefined),-51.9%
8,O=[N+]([O-])c1c(NCCCO)cc(N2CCCCCC2)c2nonc12,21.6%
9,COc1ccc(-c2nc(C#N)c(N3CC(C)OC(C)C3)o2)cc1OC (centres undefined),2.35%
10,COc1ccc(NS(=O)(=O)c2ccc(C(=O)N3CCN(c4ccc(F)cc4)CC3)cc2)cc1,1.18%
11,CC(CC(F)(F)F)N1CCC(n2nccc2NC(=O)CCCc2ccccc2)CC1 (centres undefined),-11%
12,Fc1ccccc1/C=N/Nc1ccc(Cl)nn1,-6.11%
13,Oc1ccc(/C=N/Nc2ccc(Cl)nn2)cc1O,4.82%
14,Cc1ccccc1/C=N/Nc1ccc(Cl)nn1,3.61%
15,Oc1c(Br)cc(Br)cc1/C=N/Nc1ccc(Cl)nn1,4.26%
16,CCCCC(=O)Nc1cccc(C(=O)N/N=C/c2ccc(OC)cc2OC)c1,1.12%
17,CC(C)OC(=O)c1cn(-c2ccccc2)nc1-c1ccc2c(c1)OCCO2,-6.27%
18,CCN(C[C@H]1N[C@@](C)(C(=O)OC)[C@H]2C(=O)N(Cc3ccccc3)C(=O)[C@@H]12)C(=O)c1ccc(F)cc1,-26.8%
19,O=C(CN1CCN(C(C(=O)Nc2ccc(Cl)cc2C(F)(F)F)c2ccccc2)CC1)NC1CC1 (centres undefined),3.63%
